High-throughput results: PubChem, several laboratories
Most compounds without a hit are left out; they make up all but 3.5% or so of the library.
PPC-1+TRAIL kill: kills PPC-1 cancer cells in the presence of TRAIL; cell killing (% activity), % at 4 µM or 5 µM; AID 1443; 0.41% of 220,000 active; PPC-1 cells + TRAIL, ATPLite viability luminescence;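 active means cell killing above 50% in the first pass at 4 µM, then a duplicate retest at 5 µM averaging 50% or more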;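 further: plate controls were cells with TRAIL plus DMSO for no effect and medium-only wells lacking cells for full effect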
TROY signal inh: TROY signaling inhibition | Q293 LMP1-TROYcd NF-kB luciferase reporter, 4 h | inhibition, % at 10 µM | 0.98% of 360,000 active;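 active means compounds whose plate-normalised and pattern-corrected inhibition of the luciferase reporter signal at the single screening dose is 50% or more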
TRAIL sens C8: sensitizes caspase-8 expressing cells to TRAIL; NB7+C8 cells + TRAIL, ATPlite viability luminescence; 1% of 360,000 active; inhibition (viability loss, TRAIL sensitization), % at 10 µM;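 active means compounds causing at least 50% loss of cell viability in the single-dose screen, relative to plate controls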
Platelet DG rel: modulates dense granule release in human platelets; human platelet-rich plasma, SFLLRN dense granule ATP release, luminescence; inhibition, %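 (compounds screened at 7.5 µM in platelet-rich plasma)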; 0.22% of 300,000 active; AID 1663;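 active means mean replicate score, as percent of positive control, at or above 50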
HSP90 inh: blocks HSP90-mediated luciferase refolding in reticulocyte lysate; Rabbit reticulocyte lysate, luciferase refolding luminescence, 3 h; AID 1789; inhibition, % at 5.6 µM; 0.91% of 290,000 active;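 active means inhibition above the screen-wide mean plus 3 SD, computed separately per campaign, cut at about 16% in these data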;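 further: 0% = DMSO wells and 100% = 60 µM geldanamycin wells; inhibitors lower the luminescence because luciferase stays unfolded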
TWEAK-Fn14 inh: blocks TWEAK-Fn14 interaction in a reporter cell assay | TWEAK-stimulated Fn14 reporter cells, luciferase luminescence, 8 h | inhibition, % at 10 µM | 2% of 360,000 active | AID 1159606; in the data active means inhibition above about 50%
PPC-1 tox: PPC-1 cell cytotoxicity; PPC-1 viability, ATPlite luminescence, overnight; cytotoxicity, % at 5 µM; AID 1447; 50% of 1,200 active; shares compounds with PPC-1+TRAIL kill;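 active means reconfirmed compounds whose average cytotoxicity reaches 50% or more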;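 further: 0% = DMSO-treated cells and 100% = wells holding medium but no cells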
Starred values were filed as active, the others as inactive.

For Cc1ccc(-c2cc(C(=O)N/N=C\c3cnn(C)c3C)c3ccccc3n2)cc1C the results were PPC-1+TRAIL kill 53*, TROY signal inh -31, TRAIL sens C8 46, Platelet DG rel 18, HSP90 inh 1, TWEAK-Fn14 inh -1 and PPC-1 tox 45.
For Cc1ccc(CCN2CC(C(=O)NCCCN3CCCCC3)CC2=O)cc1 (stereo not drawn) the results were TROY signal inh -15, TRAIL sens C8 4, Platelet DG rel -3, HSP90 inh 0 and TWEAK-Fn14 inh 7.
O=S(=O)(Cc1cc(Cl)nc(-c2ccccc2)n1)c1ccccc1 was read as PPC-1+TRAIL kill 4, TROY signal inh -9, TRAIL sens C8 11, Platelet DG rel -18, HSP90 inh 2 and TWEAK-Fn14 inh -25.
`COc1cc2ccccc2cc1C(=O)OCC(=O)N1CCOCC1` gave PPC-1+TRAIL kill -14, TROY signal inh -2, TRAIL sens C8 0, Platelet DG rel -23, HSP90 inh 3 and TWEAK-Fn14 inh -14.
`O=C(Nc1ccc2c(c1)OCCO2)c1ccc2ccccc2n1` gave PPC-1+TRAIL kill 43, TROY signal inh -24, TRAIL sens C8 33, HSP90 inh 1, TWEAK-Fn14 inh 9 and PPC-1 tox 42.
`Cc1ccc(NC(=O)COC(=O)C2=COCCO2)c([N+](=O)[O-])c1` gave PPC-1+TRAIL kill 5, TROY signal inh 16, TRAIL sens C8 16, Platelet DG rel 3, HSP90 inh 3 and TWEAK-Fn14 inh 5.
Cc1ccc2nc(NC(=O)CN3C(=O)C4CC=CCC4C3=O)sc2c1 (stereo not drawn) was read as PPC-1+TRAIL kill 9, TROY signal inh -87, TRAIL sens C8 3, HSP90 inh -2, TWEAK-Fn14 inh -9 and PPC-1 tox 21.
Cc1noc(C)c1C(=O)NCC(=O)Nc1ccccc1Br was read as TROY signal inh 0, TRAIL sens C8 -11 and TWEAK-Fn14 inh 15.
For O=C(CSc1nnc(NC(=O)c2ccc3c(c2)OCO3)s1)NCc1ccco1 the results were PPC-1+TRAIL kill 80*, TROY signal inh 1, TRAIL sens C8 82*, HSP90 inh 7, TWEAK-Fn14 inh 61* and PPC-1 tox 80*.
For COc1cc2nc(CN(C)Cc3ccc(C(C)(C)C)cc3)[nH]c(=O)c2cc1OC the results were PPC-1+TRAIL kill 59*, TROY signal inh 10, TRAIL sens C8 65*, Platelet DG rel 1, HSP90 inh -2, TWEAK-Fn14 inh -5 and PPC-1 tox 58*.
Screening COc1ccc(N/N=C(/N=Nc2nc(C)cc(=O)[nH]2)c2ccccc2)cc1 returned PPC-1+TRAIL kill 61*, TROY signal inh -30, TRAIL sens C8 53*, Platelet DG rel 23, HSP90 inh -2, TWEAK-Fn14 inh -37 and PPC-1 tox 58*.
`CCCOc1ccc(N2C(=O)C3C(C(C)C)NC4(C(=O)c5ccccc5C4=O)C3C2=O)cc1` (stereo not drawn) gave PPC-1+TRAIL kill 0, TROY signal inh 11, TRAIL sens C8 1, Platelet DG rel -5, HSP90 inh 3, TWEAK-Fn14 inh 9 and PPC-1 tox 6.
`Cc1ccccc1NC(=S)NC(NC(=O)COc1ccccc1)C(Cl)(Cl)Cl` (stereo not drawn) gave PPC-1+TRAIL kill 4, TROY signal inh 3, TRAIL sens C8 -9, Platelet DG rel -1, HSP90 inh 4 and TWEAK-Fn14 inh 19.
For COc1cccc(-c2nc(-c3ccccn3)no2)c1OC the results were PPC-1+TRAIL kill 12, TROY signal inh -38, TRAIL sens C8 12, Platelet DG rel 0, HSP90 inh -2 and TWEAK-Fn14 inh -2.
Screening Cc1nc(-c2ccc(NC(=O)C(C)(C)C)cc2)c(-c2ccccc2)o1 returned TROY signal inh -6, TRAIL sens C8 -5, Platelet DG rel -4, HSP90 inh 0 and TWEAK-Fn14 inh 26.
For O=C(O)c1ccc(/C=C/c2nc3ccccc3c(=O)[nH]2)cc1 the results were TROY signal inh 30, TRAIL sens C8 4, Platelet DG rel 32, HSP90 inh -2 and TWEAK-Fn14 inh -22.
For NC(=O)c1ccccc1N/C=C/C(=O)c1ccc(Cl)cc1Cl the results were PPC-1+TRAIL kill 81*, TROY signal inh -46, TRAIL sens C8 90*, Platelet DG rel 52*, HSP90 inh 12, TWEAK-Fn14 inh 29 and PPC-1 tox 81*.
Screening COc1cccc(-c2noc(-c3ccc4c(c3)OCO4)n2)c1 returned PPC-1+TRAIL kill 60*, TROY signal inh 9, TRAIL sens C8 66*, Platelet DG rel 39, HSP90 inh -4, TWEAK-Fn14 inh 53* and PPC-1 tox 62*.
Screening O=C(Nc1ccc2nsnc2c1)c1ccc2c(c1)OCO2 returned PPC-1+TRAIL kill 50, TROY signal inh -38, TRAIL sens C8 48, HSP90 inh -4, TWEAK-Fn14 inh 19 and PPC-1 tox 52*.
`O=Cc1cc2cc3c(cc2nc1Cl)OCCO3` gave PPC-1+TRAIL kill 14, Platelet DG rel 6 and HSP90 inh 6.
`COc1cccc(N2CCN(C(=O)CC(C)(C)CC3=NS(=O)(=O)c4ccccc4N3)CC2)c1` gave TROY signal inh 9, TRAIL sens C8 -7, Platelet DG rel 1, HSP90 inh 7 and TWEAK-Fn14 inh 15.
CN(Cc1ccccc1)C(=O)[C@@H]1CCCN1C(=O)[C@@H]1CCCN1C(=O)c1cccc2ccccc12 was read as TROY signal inh -13, TRAIL sens C8 0 and TWEAK-Fn14 inh -5.
O=C(O)c1ccc(N/N=C/c2cc3cc4c(cc3nc2Cl)OCCO4)cc1 was read as PPC-1+TRAIL kill 88*, TROY signal inh -16, TRAIL sens C8 93*, Platelet DG rel -29, HSP90 inh 12, TWEAK-Fn14 inh 30 and PPC-1 tox 91*.
For CCN(CC)c1ccc(C(=O)Nc2cccc(F)c2)cc1 the results were PPC-1+TRAIL kill 16, TROY signal inh -6, TRAIL sens C8 42, Platelet DG rel 5, HSP90 inh 1, TWEAK-Fn14 inh 19 and PPC-1 tox 16.
CC(C)NC(=S)N/N=C1\CCCc2ccccc21 was read as PPC-1+TRAIL kill 13, TROY signal inh -8, TRAIL sens C8 -11, Platelet DG rel 1, HSP90 inh 0 and TWEAK-Fn14 inh -1.
O=C(Nc1nsc(-c2ccccc2)n1)c1cccs1 was read as PPC-1+TRAIL kill 25, TROY signal inh -13, TRAIL sens C8 51*, Platelet DG rel 4, HSP90 inh 8, TWEAK-Fn14 inh 38 and PPC-1 tox 34.
Screening CC(=O)Nc1ccc(C2C(=O)c3ccccc3C2=O)cc1 returned PPC-1+TRAIL kill 53*, TROY signal inh 1, TRAIL sens C8 62*, Platelet DG rel 4, HSP90 inh -1, TWEAK-Fn14 inh 5 and PPC-1 tox 54*.
N#Cc1ccc(CSc2nnc(-c3ccccc3)n2Cc2ccco2)cc1 was read as PPC-1+TRAIL kill 9, TROY signal inh -27, TRAIL sens C8 -2, Platelet DG rel -2, HSP90 inh -2 and TWEAK-Fn14 inh 3.
